# From PubChem BioAssay
# Several values for one entry are separate records, joined by “and”; a condition that tells them apart may be missing. Equal entries are not always repeated. Activity calls are given as the source filed them. Unless noted, no stated cut-off is given here; in the data, active means inhibition above about 80%; inactive means the rest.
# Experiments:
# [1] = BT084 cell growth, single and combined drugs, ICGC_MB145, cisplatin and BGB IC40 combos (AID 1671461); conditions: BT084 medulloblastoma cells, drug combinations, stronger effect = higher value;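 further: cells exposed to drugs for 96 hours; 0% = vehicle DMSO and 100% = high DMSO full killing control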
# [2] = RCMB18 cell growth, single agent and combined, cisplatin and BGB IC40 combos (AID 1671462); conditions: RCMB18 medulloblastoma cells, stronger effect = higher value;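 further: cells exposed to compound for four days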
# [3] = CRL1545 cell growth, single agent and combined, cisplatin and BGB IC20 combos (AID 1671464); conditions: CRL1545 osteosarcoma cells, stronger effect = higher value;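 further: cells exposed to compound for 96 hours before readout; 0% = vehicle DMSO and 100% = high DMSO killing control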
# [4] = viability loss with induced miR-34 in A549 – imaging, A549 dox-inducible miR-34, nuclei and caspase counts, primary screen (AID 1347080;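 active means compounds whose cell count with miR-34 switched on is under 0.7 times the count with it off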); conditions: A549 miR-34 inducible, Hoechst nuclei count, 48 h
# [5] = MELAS cybrid and Rieske KO viability enhancers – cell-based, MELAS cybrids, Rieske KO mouse fibroblasts, CellTiter-Glo, primary screen (AID 1508586;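 active means mean z-score across replicates of 1.96 or higher in either the MELAS or the Rieske mutant cell line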;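 further: z relative to plate mean and SD of compound and empty wells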); conditions: low glucose
# [6] = growth inhibition, single agent or in combination, cell-based, chromothripsis tumors, cisplatin or BGB combos (AID 1671449); conditions: LFS_MB_P medulloblastoma cells;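 further: cells exposed for 96 hours; 0% = vehicle DMSO and 100% = killing by high DMSO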
# [7] = growth inhibition, single agent and combos, cell-based, chromothripsis tumors, cisplatin or BGB combos (AID 1671450); conditions: HDN33 neuroblastoma cells, stronger effect = higher value;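 further: cells exposed to compound for four days; 0% = vehicle DMSO and 100% = cell killing by high DMSO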
# [8] = growth inhibition, single agents and combos, ICB984, cell-based, cisplatin or BGB combos, synergistic combos for chromothripsis tumors (AID 1671451; call rule not given here;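 further: cells exposed for 96 hours before readout; 0% = vehicle DMSO and 100% = killing by high DMSO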); conditions: ICB984 medulloblastoma cells, drug combinations, stronger effect = higher value
# [9] = growth inhibition, single agents and combos, LFS_MB_1R, cell-based, cisplatin or BGB combos, synergistic combos for chromothripsis tumors (AID 1671452); conditions: LFS_MB_1R medulloblastoma cells, stronger effect = higher value;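 further: cells exposed for 96 hours before readout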
# [10] = growth inhibition, single agents and combos, HTB85, cell-based, BGB or cisplatin IC20 combos, synergistic combos for chromothripsis tumors (AID 1671453); conditions: HTB85 osteosarcoma cells, drug combinations, stronger effect = higher value;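 further: cells exposed for 96 hours before readout; 0% = vehicle DMSO and 100% = high DMSO killing control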
# [11] = growth inhibition, single agents and combos, CRL2098, cell-based, BGB or cisplatin IC20 combos, synergistic combos for chromothripsis tumors (AID 1671454); conditions: CRL2098 osteosarcoma cells, drug combinations, stronger effect = higher value;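 further: cells exposed for 96 h before readout; 0% = vehicle DMSO and 100% = killing by high DMSO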
# [12] = growth inhibition, single agents and combos, HD-MB03, cell-based, BGB or cisplatin IC20 combos, synergistic combos for chromothripsis tumors (AID 1671455; in the data active means inhibition above about 83%;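 further: 0% = vehicle DMSO and 100% = high DMSO as cytotoxic control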); conditions: HD-MB03 medulloblastoma cells, stronger effect = higher value
# [13] = growth inhibition, single agents and combos, UWB1.289, cell-based, BGB or cisplatin combos, synergistic combos for chromothripsis tumors (AID 1671456); conditions: UWB1.289 ovarian carcinoma cells, stronger effect = higher value;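 further: cells exposed to compound for four days; 0% = vehicle DMSO and 100% = killing by high DMSO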
# [14] = growth inhibition, single agents and combos, LFS_MB_2R, cell-based, cisplatin combos, synergistic combos for chromothripsis tumors (AID 1671457); conditions: LFS_MB_2R medulloblastoma cells, stronger effect = higher value;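 further: cells exposed to compound for four days before readout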
# [15] = growth inhibition, MDA-MB-436, cell-based, BGB or cisplatin combos, synergistic combos for chromothripsis tumors (AID 1671458; call rule not given here;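 further: cells exposed for 96 hours; 0% = vehicle DMSO and 100% = killing by high DMSO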); conditions: MDA-MB-436 breast carcinoma growth inhibition, drug combinations, stronger effect = higher value
# [16] = UWB1.289_BRCA1 ovarian cancer growth, cell-based, BGB or cisplatin combinations (AID 1671459); conditions: UWB1.289 BRCA1 ovarian carcinoma, drug combinations, stronger effect = higher value
# [17] = drug combination toxicity in non-malignant astrocytes – cell-based, BGB or cisplatin IC20 combos, cytotoxicity control for chromothriptic childhood tumor combination screen (AID 1671460); conditions: Human astrocytes, viability inhibition, drug combinations, at 0.5 µM, stronger effect = higher value;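 further: cells exposed to compounds for 96 hours before viability readout; 0% = vehicle and 100% = killing control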
# [18] = cisplatin combination, at 0.5 µM
# [19] = measured here: BGB IC40 combination 0.05 uM, at 0.05 µM
# [20] = measured here: BGB IC40 combination, at 0.05 µM
# [21] = measured here: combination with cisplatin, at 0.5 µM
# [22] = measured here: with BGB IC20 combination, at 0.5 µM
# [23] = measured here: with cisplatin IC20 combination, at 0.5 µM
# [24] = measured here: combination with BGB IC40, at 0.05 µM
# [25] = measured here: combination with cisplatin, at 5 µM
structure (smiles),measurement,setting,value
CCCCN(Cc1ccc(C(=O)NO)cc1)C(=O)Nc1ccccc1,inhibition,[1]; [18],19.3% and 17.8%
same,inhibition,"[1]; cisplatin combination, at 5 µM",71.8% and 68.9%
same,inhibition,[1]; [19],-5.38% and 25.6%
same,inhibition,"[1]; single agent, at 5 µM",45.6% and 57.8%
same,inhibition,[2]; at 0.5 µM,12.4% (inactive) and 19.2% (inactive)
same,inhibition,"[2]; cisplatin combo, at 5 µM",43.7% and 48.5%
same,inhibition,[2]; [20],-4.7% and 0.072%
same,inhibition,[2]; [21],39% and 19%
same,inhibition,"[2]; single agent, at 5 µM",15.2% and 39.4%
same,inhibition,[3]; at 0.5 µM,-6.16% (inactive) and 6.99% (inactive)
same,inhibition,[3]; [22],-21.4% and 15.9%
same,inhibition,[3]; [23],1.44% and 0.349%
same,inhibition,"[3]; single agent, at 0.05 µM",-0.576% and -13%
same,inhibition,"[3]; single agent, at 5 µM",32.4% and 24.1%
CC1OC(n2cc(F)c(=O)[nH]c2=O)C(O)C1O (stereo not drawn),fold change,"[4]; stronger effect = lower value, cell number ratio, induced over uninduced",0.451 (active)
same,fold change,[4]; measured here: relative caspase fold change +Dox/-Dox,2.09
same,cell count,"[4]; measured here: total cells with miR-34 induction, stronger effect = lower value",2920
same,cell count,[4]; measured here: total cells without miR-34 induction,6480
same,z-score,"[5]; MELAS cybrid survival, CellTiter-Glo 48 h, stronger effect = higher value",-0.306 (inactive)
same,z-score,"[5]; Rieske KO mouse fibroblast survival, CellTiter-Glo 72 h",0.652
same,inhibition,"[6]; at 0.5 µM, stronger effect = higher value",-9.42% (inactive)
same,inhibition,"[6]; measured here: combination with BGB IC20, at 0.005 µM",-7.8%
same,inhibition,"[6]; measured here: combination with BGB IC40, at 0.005 µM",-40.7%
same,inhibition,[6]; [24],-29.6%
same,inhibition,"[6]; measured here: combination with cisplatin, at 0.5 µM, stronger effect = higher value",-29.8%
same,inhibition,"[6]; measured here: combination with cisplatin, at 5 µM, stronger effect = higher value",-27.3%
same,inhibition,"[7]; BGB combo, at 5 µM",-8.24%
same,inhibition,[7]; at 0.5 µM,-30.6% (inactive)
same,inhibition,"[7]; cisplatin combo, at 5 µM",-12.9%
same,inhibition,[7]; [22],-22.1%
same,inhibition,[7]; [23],-19.8%
same,inhibition,"[7]; single agent, at 5 µM",-20.3%
same,inhibition,"[8]; BGB IC20 combo, at 0.005 µM",-5.88%
same,inhibition,"[8]; BGB IC40 combo, at 0.005 µM",-26.6%
same,inhibition,"[8]; BGB IC40 combo, at 0.05 µM",-7.54%
same,inhibition,[8]; at 0.5 µM,-15.5% (inactive)
same,inhibition,"[8]; cisplatin combo, at 0.05 µM",-10.5%
same,inhibition,"[8]; cisplatin combo, at 0.5 µM",-3.76%
same,inhibition,"[8]; cisplatin combo, at 5 µM",-40.8%
same,inhibition,"[8]; measured here: 5 uM single agent, at 5 µM",-21.2%
same,inhibition,[9]; at 0.5 µM,-23.1% (inactive)
same,inhibition,[9]; [24],-35.1%
same,inhibition,[9]; [21],-21.6%
same,inhibition,[9]; [25],-58.4%
same,inhibition,[10]; at 0.5 µM,-23.8% (inactive)
same,inhibition,"[10]; measured here: with BGB IC20, at 0.5 µM",-38.6%
same,inhibition,"[10]; measured here: with BGB IC20, at 5 µM",-31%
same,inhibition,"[10]; measured here: with cisplatin IC20, at 0.5 µM",-26.6%
same,inhibition,"[10]; measured here: with cisplatin IC20, at 5 µM",-40.3%
same,inhibition,"[10]; single agent, at 5 µM",-22%
same,inhibition,[11]; at 0.5 µM,-5.43% (inactive)
same,inhibition,"[11]; measured here: combination with BGB at IC20, at 0.5 µM",-21.1%
same,inhibition,"[11]; measured here: combination with cisplatin at IC20, at 0.5 µM",-73.9%
same,inhibition,[12]; at 0.5 µM,-15.3% (inactive)
same,inhibition,"[12]; measured here: combo with BGB at IC20, at 0.5 µM",-17.8%
same,inhibition,"[12]; measured here: combo with cisplatin at IC20, at 0.5 µM",-10.3%
same,inhibition,[13]; at 0.5 µM,-6.51% (inactive)
same,inhibition,"[13]; measured here: inhibition with BGB combination, at 0.05 µM",-35.5%
same,inhibition,"[13]; measured here: inhibition with cisplatin combination, at 0.05 µM",-17.5%
same,inhibition,[14]; at 0.5 µM,-17.7% (inactive)
same,inhibition,[14]; [21],-12.9%
same,inhibition,[14]; [25],-95.4%
same,inhibition,[15]; at 0.5 µM,-32.6% (inactive)
same,inhibition,"[15]; measured here: BGB combination, at 0.5 µM",-38.6%
same,inhibition,"[15]; measured here: BGB combination, at 5 µM",-19.2%
same,inhibition,"[15]; measured here: cisplatin combination, at 0.5 µM",-54.4%
same,inhibition,"[15]; measured here: cisplatin combination, at 5 µM",12%
same,inhibition,"[16]; BGB combination, concentration series, at 5 µM",-3.82%
same,inhibition,[16]; at 0.5 µM,-19.6% (inactive)
same,inhibition,"[16]; cisplatin combination, concentration series, at 5 µM",4%
same,inhibition,[17],-18.2% (inactive)
same,inhibition,[17]; measured here: combo with BGB IC20,-17.6%
same,inhibition,[17]; measured here: combo with cisplatin IC20,-13.1%
same,inhibition,[1]; at 0.5 µM,-33.9% (inactive)
same,inhibition,[1]; [18],-18.2%
same,inhibition,"[1]; cisplatin combination, at 5 µM",3.57%
same,inhibition,[1]; [19],-9.17%
same,inhibition,"[1]; single agent, at 5 µM",-31.7%
same,inhibition,[2]; at 0.5 µM,-20.6% (inactive)
same,inhibition,"[2]; cisplatin combo, at 5 µM",-44.8%
same,inhibition,[2]; [20],-8.2%
same,inhibition,[2]; [21],-22.5%
same,inhibition,"[2]; single agent, at 5 µM",-11.4%
same,inhibition,[3]; at 0.5 µM,-45.1% (inactive)
same,inhibition,[3]; [22],-21.9%
same,inhibition,[3]; [23],-60.2%
same,inhibition,"[3]; single agent, at 0.05 µM",-41.1%
same,inhibition,"[3]; single agent, at 5 µM",-1.1%
